Potency and outcome data for 33 compounds are collected here from PubChem BioAssay (Tox21).

Records with an inconclusive call do not appear. The source made the active and inactive calls. Unless noted, calls come from the whole dose curve; as a rule, active = well fitted curve in the direction sought with a large enough effect in the repeat runs; inconclusive = weak or mixed curves; inactive = no such curve, though single readings can be large; an effect the other way counts as inactive or inconclusive.

A short description of assay [1]: qHTS assay to identify small molecule that activate the aryl hydrocarbon receptor (AhR) signaling pathway - cell viability counter screen (AID 743086). Note: nearly all actives have a fitted effect of over 45% in size. Note: potency is the fitted concentration of half-maximal effect. The essentials: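 Cytotoxicity counter screen: CellTiter-Fluor signal (30 min, 37 C) in 4000 HepG2 cells/well carrying the DRE-luciferase reporter, following 24 h compound exposure at 37 C.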
(In general: In qHTS, concentration-response curves come from the screen itself.)

Assay [2] can be described thus: qHTS assay to identify small molecule antagonists of the peroxisome proliferator-activated receptor gamma (PPARg) signaling pathway - cell viability counter screen (AID 743194). Note: nearly all actives have a fitted effect of over 55% in size. Note: potency is the fitted concentration of half-maximal effect. The essentials: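 Viability was measured as CellTiter-Glo luminescence in GeneBLAzer PPARg UAS-bla HEK293H cells. These cells had been exposed 17 h at 37 C to compounds together with rosiglitazone at 50 nM final, with the beta-lactamase readout taken in the same wells.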

The nature of assay [3]: qHTS assay for small molecule agonists of the antioxidant response element (ARE) signaling pathway (AID 743202; active = well fitted activation curve with a large enough effect in the signal ratio in the repeat runs, not every such curve was filed as active; the % refers to the signal ratio; note: potency is the fitted concentration of half-maximal effect). Summed up:
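Quantitative high-throughput format in HepG2 cells bearing an integrated ARE-beta-lactamase reporter. Compound exposure lasted 16 h at 37 C, and fluorescence was read 2 h after adding LiveBLAzer B/G substrate at room temperature.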

Assay [4] is described as follows: qHTS assay for small molecule agonists of the antioxidant response element (ARE) signaling pathway - cell viability counter screen (AID 743203; calls by dose curve; note: nearly all actives have a fitted effect of over 55% in size; note: potency is the fitted concentration of half-maximal effect). The essentials: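 Following 16 hrs of compound treatment at 37C, HepG2 cells with an ARE-controlled beta-lactamase gene were lysed with CellTiter-Glo. Luminescence was read after 30 min at room temperature.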
Assay [5] is described as follows: qHTS assay for small molecule activators of the heat shock response signaling pathway - cell viability counter screen (AID 743209). Note: nearly all actives have a fitted effect of over 50% in size. Note: potency is the fitted concentration of half-maximal effect. The essentials: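 Readout: CellTiter-Glo luminescence, 30 min at room temperature. System: HSE-bla HeLa cells, 1500/well, plated overnight. Treatment: compounds in DMSO, 5 h at 37 C.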
Assay [6] can be described thus: qHTS assay for small molecule activators of the heat shock response signaling pathway (AID 743210; active = well fitted activation curve with a large enough effect in the signal ratio in the repeat runs, with a control signal flat, not every such curve was filed as active; the % refers to the signal ratio;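 note: HeLa cells with beta-lactamase reporter driven by heat shock elements; series mostly up to about 63 µM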). The essentials:
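HeLa HSE-bla cells, overnight plating; cpd in DMSO 5 h, 37 C; LiveBLAzer B/G FRET substrate 2.5 h RT; fluorescence intensity read.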

A short description of assay [7]: qHTS assay to identify aromatase inhibitors - cell viability counter screen (AID 743084).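 Note: cells stimulated with testosterone during compound exposure; nearly all actives have a fitted effect of over 55% in size.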 Note: potency is the fitted concentration of half-maximal effect.
The target in assay [8] is Peroxisome proliferator-activated receptor gamma (Homo sapiens) (UniProt P37231). The experiment in a line: qHTS assay to identify small molecule agonists of the peroxisome proliferator-activated receptor gamma (PPARg) signaling pathway (AID 743094; active = well fitted activation curve with a large enough effect in the signal ratio in the repeat runs, not every such curve was filed as active; the % refers to the signal ratio). The essentials:
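Compounds dissolved in DMSO were added to PPARg UAS-bla HEK293H cells for 17 h at 37C, and reporter expression was quantified by fluorescence intensity after 1 h with LiveBLAzer B/G FRET substrate.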

For assay [9] the target is unchanged. As to the kind of experiment: qHTS assay to identify small molecule antagonists of the peroxisome proliferator-activated receptor gamma (PPARg) signaling pathway (AID 743191; calls by dose curve; note: series mostly up to about 63 µM; nearly all actives have a fitted effect of over 30% in size). Summed up:
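Beta-lactamase reporter under UAS control in HEK293H PPARg-bla cells; compound treatment 17 h at 37C. Read-out: fluorescence intensity after 1 h room-temperature incubation with LiveBLAzer B/G FRET substrate.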

Assay [10] deals with Aryl hydrocarbon receptor (Homo sapiens) (UniProt P35869). As to the kind of experiment: qHTS assay to identify small molecule that activate the aryl hydrocarbon receptor (AhR) signaling pathway (AID 743085).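 Note: HG2L7.5c1 human HepG2 liver cells with stably integrated DRE-driven firefly reporter; series mostly up to about 70 µM; nearly all actives have a fitted effect of over 15% in size.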 The essentials:
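24 h compound exposure, 37C, HepG2-derived HG2L7.5c1 cells with DRE-responsive luciferase. Readouts: fluorescence viability, then luminescence at room temperature after 30 min.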

Aryl hydrocarbon receptor (Homo sapiens), sequence (P35869 whole entry, looked up): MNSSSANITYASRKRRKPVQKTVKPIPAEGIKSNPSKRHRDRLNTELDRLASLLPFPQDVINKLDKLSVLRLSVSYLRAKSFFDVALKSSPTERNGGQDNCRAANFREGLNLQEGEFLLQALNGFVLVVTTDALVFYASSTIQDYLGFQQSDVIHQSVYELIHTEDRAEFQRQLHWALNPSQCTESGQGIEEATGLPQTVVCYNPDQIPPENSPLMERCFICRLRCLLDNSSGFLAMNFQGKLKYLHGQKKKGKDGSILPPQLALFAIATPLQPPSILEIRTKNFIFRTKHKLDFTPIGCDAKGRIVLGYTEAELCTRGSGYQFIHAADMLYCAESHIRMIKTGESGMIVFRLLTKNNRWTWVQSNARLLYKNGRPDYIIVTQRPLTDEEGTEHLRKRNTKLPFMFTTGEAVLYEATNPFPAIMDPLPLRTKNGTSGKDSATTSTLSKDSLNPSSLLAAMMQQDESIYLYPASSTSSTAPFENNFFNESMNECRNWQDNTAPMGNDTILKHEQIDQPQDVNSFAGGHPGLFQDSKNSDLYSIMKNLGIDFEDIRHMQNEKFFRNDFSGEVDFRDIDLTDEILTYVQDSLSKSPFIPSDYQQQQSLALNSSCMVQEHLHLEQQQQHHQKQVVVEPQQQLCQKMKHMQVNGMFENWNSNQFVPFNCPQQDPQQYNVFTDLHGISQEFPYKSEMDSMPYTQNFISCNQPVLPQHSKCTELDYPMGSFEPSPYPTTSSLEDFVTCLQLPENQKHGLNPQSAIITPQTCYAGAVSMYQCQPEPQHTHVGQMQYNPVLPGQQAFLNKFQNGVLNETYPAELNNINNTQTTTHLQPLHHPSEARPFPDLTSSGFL
Peroxisome proliferator-activated receptor gamma (Homo sapiens), sequence (P37231 whole entry, looked up): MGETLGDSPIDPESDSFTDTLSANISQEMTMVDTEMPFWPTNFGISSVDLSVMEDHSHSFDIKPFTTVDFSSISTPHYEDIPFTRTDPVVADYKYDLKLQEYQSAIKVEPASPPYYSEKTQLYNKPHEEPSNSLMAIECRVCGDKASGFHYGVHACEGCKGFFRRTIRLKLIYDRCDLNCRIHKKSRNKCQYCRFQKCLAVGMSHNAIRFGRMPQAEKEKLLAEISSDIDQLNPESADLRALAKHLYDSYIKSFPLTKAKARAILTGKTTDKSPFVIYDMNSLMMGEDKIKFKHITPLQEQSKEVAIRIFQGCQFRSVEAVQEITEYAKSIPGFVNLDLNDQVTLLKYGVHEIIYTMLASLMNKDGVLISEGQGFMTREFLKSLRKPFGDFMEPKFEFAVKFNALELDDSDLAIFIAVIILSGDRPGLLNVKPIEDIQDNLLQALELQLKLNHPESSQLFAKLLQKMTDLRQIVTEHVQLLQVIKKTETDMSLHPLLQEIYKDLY

As to `NCc1ccccc1`, the Potency result in assay [1], in [2], in [3], in assay [4] and in assay [5] was “inactive” throughout. For the same compound, the result in [6] was inactive.

In the case of `NC(N)=NN=C(/C=C/c1ccc([N+](=O)[O-])o1)/C=C/c1ccc([N+](=O)[O-])o1`, the Potency in [7] was 5.31 µM (active); in [1], 7.5 µM (active); in assay [2], 2.11 µM (active); in [4], 5.96 µM (active); in assay [5], 5.31 µM (active).

For the compound `O=S1(=O)c2cccc3cccc(c23)N1CCCN1CCN(c2ccc(F)cc2)CC1`, the Potency result in assay [1], in assay [8], in [9], in assay [2], in [4] and in assay [5] was “inactive” each time.

As for `O=C(/C=C/c1ccc(O)c(O)c1)O[C@@H]1C[C@](O)(C(=O)O)C[C@@H](O)[C@H]1O`, the Potency entry in assay [1], in assay [2], in assay [4] and in assay [5] was “inactive” throughout. Further, the call in assay [6] was inactive.

As to `COc1ccc([C@@H]2Sc3ccccc3N(CCN(C)C)C(=O)[C@@H]2OC(C)=O)cc1`, the Potency result in assay [2], in assay [3], in assay [4] and in assay [5] was “inactive” each time. Also, the compound was called inactive in assay [6].

With `CCOC(=O)[C@H](CCc1ccccc1)N[C@H]1CCc2ccccc2N(CC(=O)O)C1=O`, the Potency result in assay [10], in assay [1] and in assay [2] was “inactive” in each case.

As for `CCCCOC(=O)c1ccccc1C(=O)OCC(CC)CCCC` (centres undefined), the Potency entry in [10], in assay [1], in [8], in assay [9], in assay [2] and in assay [3] was “inactive” each time. The Potency result in assay [4] and in [5] was “inactive” in each case. Moreover, the outcome in [6] was inactive.

On to `Cn1sccc1=O`, for which the Potency result in [10], in assay [1], in assay [9], in assay [2], in assay [4] and in assay [5] was “inactive” in each case.

With `COC(Cc1ccccc1)OC`, the Potency entry in assay [10], in [1], in assay [8], in [9], in assay [2] and in assay [3] was “inactive” in each case. Besides, the Potency result in [4] and in assay [5] was “inactive” each time. The compound was called inactive in assay [6].

Regarding `O=C(O)C(c1ccc(Cl)cc1)c1ccc(Cl)cc1`, the Potency result in assay [7], in assay [1], in assay [2], in [3], in assay [4] and in assay [5] was “inactive” throughout. Further, the compound was classed as inactive in assay [6].

`O=C(O)Cn1c(C(=O)Nc2nc(-c3ccccc3Cl)cs2)cc2ccccc21`: the Potency entry in assay [7], in assay [9], in assay [2], in assay [4] and in [5] was “inactive” in each case. Also, the Potency in [3] is 21.1 µM (active).

`NC(N)=N/N=C/c1c(Cl)cccc1Cl`: the Potency result in assay [10], in assay [1], in assay [8], in assay [9], in assay [2] and in assay [4] was “inactive” throughout. Further, the Potency result in [5] is “inactive”. Further, in assay [6], the call was inactive.

In the case of `O=C(O)c1cn(C2CC2)c2cc(Cl)c(F)cc2c1=O`, the Potency result in assay [2], in assay [3], in [4] and in [5] was “inactive” each time. Besides, the compound was classed as inactive in assay [6].

For the compound `CCC(=O)OC(C)(C)C1CC=C(C)CC1` (centres undefined), the Potency result in assay [7], in [8], in assay [9], in assay [2] and in [5] was “inactive” each time. For the same compound, in assay [6], the compound was called inactive.

Turning to `COc1cc(C(C)(C)C)c(O)c(C(C)(C)C)c1`, the Potency result in [1], in assay [8], in [2], in assay [3], in [4] and in assay [5] was “inactive” each time. Besides, the outcome in assay [6] was inactive.

Turning to `Cc1cc(NC(=O)C(=O)O)cc(C)c1Oc1ccc(O)c2c1CCC2`, the Potency entry in assay [1], in assay [3], in [4] and in [5] was “inactive” in each case. For the same compound, the compound was called inactive in assay [6].

In the case of `O=[N+]([O-])c1cccc(Cl)c1Cl`, the Potency result in [1], in [8], in assay [9], in [3], in assay [4] and in assay [5] was “inactive” throughout. Besides, the compound was classed as inactive in assay [6].

Turning to `CCC(C)N(C)C(=O)c1cc2ccccc2c(-c2ccccc2Cl)n1` (centres undefined), the Potency result in [10], in assay [1], in assay [9], in assay [2], in assay [4] and in assay [5] was “inactive” in each case. Moreover, the compound was classed as inactive in [6].

Turning to `Oc1ccc(Cc2ccccc2)cc1`, the Potency entry in assay [2], in assay [4] and in [5] was “inactive” each time.

As for `CCOc1ccc(NC(=O)CC(C)=O)cc1`, the Potency entry in [7], in assay [1], in assay [2], in assay [3], in assay [4] and in assay [5] was “inactive” in each case. For the same compound, the outcome in [6] was inactive.

Turning to `CC[C@]12CCCN3CCc4c(n(c5ccccc45)C(=O)C1)[C@@H]32`, the Potency result in [7], in assay [2], in assay [3], in [4] and in assay [5] was “inactive” in each case. In assay [6], the compound was classed as inactive.

For `C=CC(C)(CCC=C(C)C)OC(=O)c1ccccc1` (centres undefined), the Potency result in assay [2], in assay [3] and in assay [4] was “inactive” in each case.

`CC(C)(Oc1ccc(Cl)cc1)C(=O)OCCCOC(=O)C(C)(C)Oc1ccc(Cl)cc1`: the Potency entry in assay [2], in assay [3], in assay [4] and in [5] was “inactive” throughout. In addition, in assay [6], the outcome was inactive.

For the compound `CC(Cc1cccc(C(F)(F)F)c1)NCCOC(=O)c1ccccc1` (centres undefined), the Potency result in [10] and in assay [8] was “inactive” in each case. For the same compound, the Potency in [2], in [4] and in assay [5] was 23.7 µM (active) in each case.

`CC[C@@H]1C[C@H](N(Cc2cc(C(F)(F)F)cc(C(F)(F)F)c2)C(C)=O)c2cc(C(F)(F)F)ccc2N1C(=O)OC(C)C`: the Potency result in assay [1], in assay [8], in assay [9], in [2], in assay [4] and in assay [5] was “inactive” in each case. Besides, the compound was called inactive in [6].

In the case of `O=C(NS(=O)(=O)/C=C/c1cccs1)c1ccc(F)cc1Br`, the Potency entry in assay [7], in assay [9], in [2], in [4] and in assay [5] was “inactive” in each case. The compound was called inactive in assay [6].

In the case of `CCCc1ccccc1`, the Potency result in assay [7], in assay [9], in assay [2], in [4] and in assay [5] was “inactive” throughout. Also, the result in [6] was inactive.

As to `CCCCCOC(=O)c1ccc(O)cc1`, the Potency entry in assay [10], in [1], in [8], in [2], in assay [4] and in assay [5] was “inactive” throughout.

Regarding `Nc1cnn([C@@H]2O[C@H](CO)[C@@H](O)[C@H]2O)c(=O)n1`, the Potency result in assay [1], in assay [2], in [3], in [4] and in assay [5] was “inactive” each time. The compound was called inactive in [6].

On to `N#CCCNCCC#N`, for which the Potency entry in [7], in assay [8], in [9], in assay [2], in assay [3] and in [4] was “inactive” throughout. For the same compound, in assay [5], the Potency result was “inactive”. Also, in assay [6], the compound was classed as inactive.

For `O=CNc1ccccc1`, the Potency entry in assay [10], in [2], in assay [3], in assay [4] and in assay [5] was “inactive” in each case. Further, the compound was called inactive in [6].

As for `O=[N+]([O-])c1cc[n+]([O-])cc1`, the Potency result in [10] and in [8] was “inactive” in each case. Further, in assay [4], the Potency was 30.6 µM (active). Besides, in [6], the result was inactive.

With `CC(C)c1cccc(C(C)C)c1NC(=O)NS(=O)(=O)c1cc(C(C)(C)O)co1`, the Potency result in [2], in assay [4] and in assay [5] was “inactive” throughout. In assay [6], the result was inactive.
